# IDE inh: human IDE inhibitors in live cells, primary screen, fluorescence polarization, HEK cells, FAbetaB substrate; Insulin-degrading enzyme (Homo sapiens), P14735; FAbetaB cleavage; inhibition, % at 5.59 µM; 0.41% of 320,000 active;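 active = percent inhibition above the average of all tested compounds plus 3 SD, set per screening campaign, cut at about 16% in these data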;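 also: IDE supplied by intact live HEK cells; FP after avidin binding of uncleaved biotin substrate so inhibition keeps polarization high; 0% = DMSO wells and 100% = 60 µM reference IDE inhibitor Ii1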
# SUMO Mot1 rescue: yeast Mot1-301 growth rescue at high temperature, primary screen, SUMOylation pathway inhibitor project, S. cerevisiae, ATP luminescence, 38.5C; 1% of 320,000 active; growth rescue, % at 18.8 µM; AID 2716, 2010; S. cerevisiae Mot1-301 growth rescue; percent above DMSO median, 100 means doubled;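 active = every valid replicate shows activation above 250% relative to neutral control wells; inactive = the rest, any valid replicate at or below 250%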;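 also: OY570 slx delta 5 strain wells were the positive control but not used for scaling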
# IDE cell activ: human IDE activators in live cells, primary screen, fluorescence polarization, HEK cells, FAbeta-B substrate; Insulin-degrading enzyme (Homo sapiens), P14735; FAbeta-B cleavage; 0% vehicle, 100% cell-free pure enzyme wells; activation, % at 5.96 µM; 0.073% of 340,000 active; AID 493087, 2011;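 active = activation above the mean of all tested compounds plus 3 SD, set per screening campaign, cut at about 17% in these data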
# HDAC3 inhib: HDAC3 deacetylase inhibitors, primary screen, biochemical, fluorescence, cell-free homogeneous | AID 2718, 2010 | inhibition, % at 8.3 µM | 0.15% of 320,000 active | recombinant HDAC3, fluorogenic peptide/trypsin coupled; in the data active = inhibition above about 26%, passing the limit was not always enough
# Target sequence (O15379 whole entry, looked up): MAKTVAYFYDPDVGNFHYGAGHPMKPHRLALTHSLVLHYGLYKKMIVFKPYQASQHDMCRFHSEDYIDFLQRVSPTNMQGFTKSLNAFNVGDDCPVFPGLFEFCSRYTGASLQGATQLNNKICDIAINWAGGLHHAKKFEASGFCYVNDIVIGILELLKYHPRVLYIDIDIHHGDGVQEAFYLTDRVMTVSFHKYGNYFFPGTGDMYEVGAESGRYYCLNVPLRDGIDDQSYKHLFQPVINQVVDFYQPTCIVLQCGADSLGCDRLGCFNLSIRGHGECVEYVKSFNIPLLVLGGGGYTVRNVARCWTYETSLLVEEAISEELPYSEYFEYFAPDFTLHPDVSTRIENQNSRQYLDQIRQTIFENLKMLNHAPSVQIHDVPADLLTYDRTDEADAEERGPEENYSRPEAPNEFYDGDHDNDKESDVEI
# LANA-H2A inh: blockers of LANA interaction with H2A/H2B – biochemical, FP readout, HTS, primary screen | cell-free LANA-H2A/H2B peptide, fluorescence polarization | AID 2629, 2010 | 0.6% of 320,000 active | inhibition, % (no concentration beside the values) | Protein LANA1 (Human herpesvirus 8 type P (isolate GK18)), Q9QR71; in the data active = inhibition mostly above about 10%, no sharp cut-off; inactive = mostly below about 6.7%
# * = called active by the depositor; . = no result shown; + = active, no number; ! = not confirmed by another sample. In the library only some 2.1% were active in any assay of this set; here they are far more common.
SMILES,IDE inh,SUMO Mot1 rescue,IDE cell activ,HDAC3 inhib,LANA-H2A inh
Cc1ccc(C)c(NC(=O)CSc2cccc3cccnc23)c1,0,-16,1,-6,17*
O=C(/C=C/NNC(=O)c1ccccc1)c1ccccc1,3,-15,-2,7,-2
CCN(CC)CCNC(=O)CS(=O)Cc1nc(-c2ccccc2Cl)oc1C (stereo not given),1,-13,18*,-10,9
COc1ccccc1NS(=O)(=O)c1ccc(NC(=O)N2CCCCC2)cc1,-1,-19,2,.,6
CCOc1cc(/C=C2/SC(=S)N(Cc3ccccc3)C2=O)ccc1O,83*,-6,-75,1,-7
COc1ccc(C(=O)Nc2cccc3nc(C)ccc23)cc1OC,4,549*,3,5,1
NS(=O)(=O)c1cc2c(cc1Cl)NC(C1C[C@H]3C=C[C@@H]1C3)NS2(=O)=O (stereo not given in full),-3,563*!,7,5,0
Cc1cc(C)n2nc[n+](C)c2n1,-3,-11,2,7,19*
CC1=CC2=NC(=O)/C(=C\c3cc(C)n(-c4cccc(Cl)c4)c3C)C(=N)N2O1,-1,11,3,-5,0
O=C(c1ccc(Cl)s1)N1CCCC(N2CCN(c3ccc(F)cc3)CC2)C1 (stereo not given),-5,140,7,-3,0
CCc1cc(-c2[nH]ncc2-c2ccc3c(c2)OCO3)c(O)cc1O,2,-2,4,0,-8.4*
O=C(Oc1ccc2ccc(=O)oc2c1)c1cccs1,-3,-12,3,30*,5
c1ccc(COc2ccc(OCCN3CCCCC3)cc2)cc1,-1,445*,9,-6,1
COc1cc(C(=O)COC(=O)CNC(=O)C2CCCCC2)cc(OC)c1OC,-2,270*,4,4,2
CC[C@]12CCCN3CCc4c(n(c5ccccc45)C(=O)C1)[C@@H]32,5,-21,1,6,-2
COc1ccc(CC(=O)N/N=C/c2ccc(-c3cccc(C(=O)O)c3)o2)cc1OC,4,-6,5,4,8.8*
COc1ccc(-c2nc(Cn3c(SCc4ccc(C)cc4)nc4ccncc43)c(C)o2)cc1OC,-1,460*,4,-1,-1
O=C(N/N=C/c1ccccn1)c1cc(-c2cccc3ccccc23)n[nH]1,-1,10,0,8,0
COc1ccc(C(=O)CC(=O)c2ccc(F)cc2)cc1,-8,-6,.,7,-7
O=C(c1ccc(S(=O)(=O)Nc2ccccc2F)cc1)N1CCCC1,.,.,1,.,.
O=C(COc1ccc(S(=O)(=O)N2CCCC2)cc1Cl)NC1CC1,1,11,-2,6,1
O=C(c1cc2ccccc2o1)N1CCCCCC1,2,195,-2,-5,-2
CCOc1ccc(S(=O)(=O)Nc2ccc3c(c2)c2c(n3S(=O)(=O)c3ccc(OCC)cc3)CCCC2=O)cc1,1,877*,.,7,1
Cc1cc(C)c(C(CC(=O)c2cccs2)C(C#N)C#N)c(C)c1 (stereo not given),1,477*,6,.,-6
Cc1cccc(CCNC(=O)c2cccc(NC3=NC4CS(=O)(=O)CC4S3)c2)c1 (stereo not given),1,79,-1,4,4
SMILES,IDE inh,SUMO Mot1 rescue,IDE cell activ,HDAC3 inhib,LANA-H2A inh
CN(CC(=O)Nc1c(Cl)cccc1Cl)C(=O)c1ccccc1Cc1ccccc1,1,-8,2,1,1
COc1ccc(C(=O)Oc2ccc(=O)n(-c3ccccc3)n2)cc1,7,.,4,76*,2
c1ccc(-c2ccc(-c3ccncn3)cc2)cc1,-1,14,-5,-12,3
O=C(O)C1CCCCC1C(=O)Nc1ccc(S(=O)(=O)N2CCOCC2)cc1 (stereo not given),.,.,5,.,.
O=C(N/N=C/C(Br)=C\c1ccccc1)c1cccs1,10,299*,.,3,0
Fc1ccc2cc(-c3ccsc3)ncc2c1,-1,282*,2,-6,-10
O=C(Nc1ccc(F)cc1F)c1ccc(-n2cccn2)nc1,-1,.,-3,0,-3
CC(=O)n1cc(Nc2ccc([N+](=O)[O-])cc2)c2ccccc21,-2,.,2,1,-4
Cc1ccccc1NC(=O)N1c2ccccc2CC1C (stereo not given),-7,166,2,5,54*
O=C(NCc1ccccn1)c1cccc(NS(=O)(=O)c2ccccc2)c1,-2,-5,4,-4,-3
CC(C)c1nc(C(=O)N2CCc3c([nH]c4ccccc34)C2c2ccccn2)cs1 (stereo not given),5,-20,.,19,14*
COCCNC(=S)N(CCO)Cc1cc2cc3c(cc2[nH]c1=O)OCCO3,9,1,-12,32*,-7
COc1ccc(CCNC(=O)COC(=O)c2ccccc2NCCO)cc1OC,2,5,3,-36,-8
Cc1ccc(CC(=O)Nc2nccs2)cc1C,5,-5,-3,-1,1
CCCCc1ccc(Nc2nc(N3CCOCC3)nc(N3CCOCC3)n2)cc1,-2,12,3,-2,21*
CCC(NC(=O)CCl)c1ccc(C)cc1 (stereo not given),7,-15,5,-4,-2
O=C(Nc1ccccc1C(F)(F)F)N1CCC(N2CCCCC2)CC1,3,296*,4,-2,0
O=C(Oc1ccc(=O)n(-c2ccccc2)n1)c1cccc(Cl)c1,-3,-6,3,44*,3
COc1ccc(/C=C(\C#N)c2nc3ccccc3[nH]2)cc1O,.,.,-5,.,.
CC1CCCCC1NS(=O)(=O)c1ccc2c(c1)CCC(=O)N2 (stereo not given),-2,-13,5,-6,4
O=C(Nc1ccccc1Br)C1CCN(C(=O)Cc2ccccc2)CC1,8,352,4,1,4
Cc1ccc2nc(-c3ccc(NS(=O)(=O)c4c(C)n(C)c(=O)n(C)c4=O)cc3)sc2c1,10,323*,-2,.,-2
Cc1ccc(S(=O)(=O)/C(C#N)=C/c2c[nH]c3ccccc23)cc1,-5,-5,3,-4,17*
CCCN(CC(=O)Nc1ccccc1C)C(=O)Cc1c(C)nc2ccccc2c1C,-4,16,6,4,140*
CC1(C)NC(C(=O)O)Cc2c1[nH]c1ccccc21 (stereo not given),-3,103,8,-2,7.0*
CCOc1ccccc1NC(=O)CSc1nnnn1C1CCCC1,7,11,3,1,2

# Source: PubChem
